# Reference: PubChem BioAssay AID624256 (NMMLSC, 2012)
# About 3,700 (1%) of roughly 360,000 compounds were called active. Not shown: some 2% with an inconclusive outcome.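 Rule for the calls: active = normalized GFP-positive differentiation at or above the plate's own cutoff, the solvent-only control mean plus 3 SD; inconclusive = no clear call, values can overlap the other calls; inactive = the rest.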 The sample as a whole holds a higher share of actives than the screen did.
# Assay: induction of myeloid progenitor differentiation, primary screen, cell-based, flow cytometry, MLPCN library (AID 624256);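 for GFP+ MAC1+ double positive: cells exposed to compound for four days before flow analysis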;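 for normalized GFP-positive differentiation: cells exposed to compound for four days before flow analysis; 0% = DMSO wells and 100% = fulvestrant positive control at 5 µM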
# Conditions: ER-HoxA9 myeloid progenitors, lysozyme-GFP differentiation, at 10 µM; GFP+ MAC1+ double positive: measured here: differentiation confirmed by MAC1 staining, stronger effect = higher value; normalized GFP-positive differentiation: stronger effect = higher value
Compound,GFP+ MAC1+ double positive,normalized GFP-positive differentiation,outcome
O=C1NC(=O)N(CCc2ccc(F)cc2)C(=O)/C1=C/C=C/c1ccccc1,0.9%,70.4% (active),
CN1CCC[C@@H]1CCO[C@](C)(c1ccccc1)c1ccc(Cl)cc1,3.2%,,inactive
CC1CC=CCC12C(=O)NC(=S)NC2=O (stereo not given),11.7%,312% (active),
CC(C)Nc1nc(Cl)nc(NC(C)C)n1,0.1%,,inactive
OCC#CC[N+]1(CC#Cc2ccccc2)CCCC1,1.2%,7.55% (active),
Cc1ccccc1NC(=O)COC(=O)c1cc(C)n(C2CC2)c1C,1.3%,,inactive
CC(=NCC1CCCO1)c1c(O)n(-c2ccccc2)c(=O)[nH]c1=O (stereo not given),0.9%,,inactive
CNC(=O)O/N=C(\N)Cc1csc2ccc(Cl)cc12,0.2%,,inactive
CCOC(=O)[C@]12Cc3cc(OC)ccc3[C@H]1N(C(C)C)C(=O)c1ccccc12,1.5%,,inactive
COC(=O)C1=C(c2cc3ccccc3s2)C[C@@H]2CC[C@H]1N2C(=O)NCCO,4.1%,,inactive
C[C@H]1CN([C@@H](C)CO)C(=O)CCCn2nncc2CO[C@H]1CN(C)C(=O)Oc1ccccc1,0.8%,,inactive
COc1ccc(N=Cc2c(O)n(C)c(=O)[nH]c2=O)cc1,0.4%,,inactive
c1ccc2sc(C3CCCNC3)nc2c1 (stereo not given),1.2%,,inactive
c1ccc(CC2CCCCN2)cc1 (stereo not given),0.1%,,inactive
CC1C2Cn3c(nc4ccccc43)C1N(C)O2 (stereo not given),1.5%,,inactive
